Among the data in ChEMBL document CHEMBL4513141, “CO-ADD screening of NIH (USA) - Clinical Collection” (2021) are Inhibition values, retold here.

Molecules are shown by their SMILES. Potency and affinity values are given separately.

The test system of this assay is Escherichia coli. The conditions noted are these: Concentration 20 uM; ASSAY_TEST Inhibition of Bacterial Growth; detection method Absorption (OD600); MEDIA CAMHB; plate type 384well; NBS; CORNING #3640; time 18 hr.
A word on the Inhibition: it is the change of the read-out against control, counted positive when it falls. Take `C[C@]12CC[C@H]3[C@@H](CCC4=CC(=O)CC[C@@H]43)[C@@H]1CC[C@@H]2O` [NANDROLONE]: the Inhibition was 1.44%.

For the molecule `CC[C@@H](C(N)=O)N1CCCC1=O`, the Inhibition is reported as 0.96%.

In the case of `Cc1ccnc2c1NC(=O)c1cccnc1N2C1CC1` [NEVIRAPINE], the Inhibition is on record as -0.52%.

`O=C(O[C@@H]1Cc2c(O)cc(O)cc2O[C@@H]1c1cc(O)c(O)c(O)c1)c1cc(O)c(O)c(O)c1` [EPIGALOCATECHIN GALLATE]: the Inhibition stood at 5.85%.

As to `COc1ccc2[nH]cc(C3=CCNCC3)c2c1.COc1ccc2[nH]cc(C3=CCNCC3)c2c1.O=C(O)CCC(=O)O`, the Inhibition came out at 5.51%.

With `CN1C(=O)COc2c(C(=O)NC3CN4CCC3CC4)cc(Cl)cc21.Cl` (centres undefined), the Inhibition worked out at 3.95%.

For `CCCCCNC(=N)N/N=C/c1c[nH]c2ccc(OC)cc12.O=C(O)/C=C\C(=O)O` [TEGASEROD MALEATE], the Inhibition is reported as -0.84%.

As for `CC(C)c1cccc(C(C)C)c1O` [PROPOFOL], the Inhibition was -13.59%.

On to `CN/C(=N\CCSCc1nc[nH]c1C)NC#N` [CIMETIDINE], for which the Inhibition was -4.2%.

For the molecule `CN1CCN(C(=O)O[C@H]2c3nccnc3C(=O)N2c2ccc(Cl)cn2)CC1` [ESZOPICLONE], the Inhibition is on record as -0.26%.

Consider `COc1cc(N)c(Cl)cc1C(=O)NC1CN2CCC1CC2.Cl.O` (centres undefined) [ZACOPRIDE HYDROCHLORIDE], for which the Inhibition worked out at 7.58%.

`CCC1(c2ccc(N)cc2)CCC(=O)NC1=O` (centres undefined) [AMINOGLUTETHIMIDE]: the Inhibition worked out at 2.02%.

As to `CCOC(=O)C1=C(COCCN)NC(C)=C(C(=O)OC)C1c1ccccc1Cl` (centres undefined) [AMLODIPINE], the Inhibition is 5.81%.

Regarding `CC(NC(C)(C)C)C(=O)c1cccc(Cl)c1.Cl` (centres undefined) [BUPROPION HYDROCHLORIDE], the Inhibition was determined as 5.32%.

For `CC(COc1ccccc1)N(CCCl)Cc1ccccc1.Cl` (centres undefined) [PHENOXYBENZAMINE HYDROCHLORIDE], the Inhibition worked out at 3.59%.

For `CCOC(=O)C1(c2ccccc2)CCN(CCC(C#N)(c2ccccc2)c2ccccc2)CC1.Cl` [DIPHENOXYLATE HYDROCHLORIDE], the Inhibition is listed as -7.43%.

Turning to `CCOC(=O)c1cncn1[C@H](C)c1ccccc1` [ETOMIDATE], the Inhibition is reported as 2.26%.

Consider `C[N+]1(CCC(C(N)=O)(c2ccccc2)c2ccccc2)CCCCC1.[Br-]` [FENPIVERINIUM BROMIDE], for which the Inhibition was -0.64%.

`CC(=O)CC(c1ccccc1)c1c([O-])c2ccccc2oc1=O.[Na+]` (centres undefined) [WARFARIN SODIUM]: the Inhibition is reported as -2.34%.

Take `c1ccc(Cn2ccnc2)cc1`: the Inhibition is given as -1.92%.

Take `COC(=O)C1=C(C)NC(C)=C(C(=O)OC)C1c1ccccc1[N+](=O)[O-]` [NIFEDIPINE]: the Inhibition came to 3.8%.

On to `N=C(NCc1ccc(Cl)cc1)SCCCc1c[nH]cn1` [CLOBENPROPIT], for which the Inhibition was -3.53%.

Consider `Cl.Cl.OCCN1CCN(CCCN2c3ccccc3Sc3ccc(C(F)(F)F)cc32)CC1` [FLUPHENAZINE HYDROCHLORIDE], for which the Inhibition is -6.08%.

Regarding `CC1CCC[C@H](O)CCCCCc2cc(O)cc(O)c2C(=O)O1` (some centres undefined), the Inhibition is reported as 1.45%.

In the case of `Nc1nc2ccc(Cl)cc2c2nc(-c3ccco3)nn12` [CGS-15943], the Inhibition amounted to 5.2%.

Turning to `C#C[C@]1(OC(C)=O)CC[C@H]2[C@@H]3CCC4=CC(=O)CC[C@@H]4[C@H]3CC[C@@]21C` [NORETHINDRONE ACETATE], the Inhibition was -1.23%.

As for `c1ccc2c3c([nH]c2c1)CNCC3` [TRYPTOLINE], the Inhibition is listed as 3.55%.

`CC(=O)[C@H]1CC[C@H]2[C@@H]3CCC4=CC(=O)CC[C@]4(C)[C@H]3CC[C@]12C` [PROGESTERONE]: the Inhibition worked out at 3.02%.

Consider `CC(C(=O)O)c1ccc(-c2ccccc2)c(F)c1` (centres undefined) [FLURBIPROFEN], for which the Inhibition is recorded as -5.67%.

As to `CC(C)N(CCC(C(N)=O)(c1ccccc1)c1ccccn1)C(C)C.O=P(O)(O)O` (centres undefined) [DISOPYRAMIDE PHOSPHATE], the Inhibition is recorded as -2.32%.

Regarding `CN(C)CCc1c[nH]c2ccc(C[C@H]3COC(=O)N3)cc12` [ZOLMITRIPTAN], the Inhibition is 7.38%.

Turning to `CN(C)CCc1c[nH]c2ccc(Cn3cncn3)cc12.O=C(O)c1ccccc1` [RIZATRIPTAN BENZOATE], the Inhibition is listed as -5.47%.

As to `NS(=O)(=O)c1cc(C2(O)NC(=O)c3ccccc32)ccc1Cl` (centres undefined) [CHLORTHALIDONE], the Inhibition was -0.28%.

Take `Cn1c(=O)c2nc[nH]c2n(C)c1=O.O` [THEOPHYLLINE]: the Inhibition came to 7.82%.
